The source made the active and inactive calls. Unless noted, how the calls were made is not given here.
Tests used:
[1] = compound effects on lung adenocarcinoma cell viability – A549, calcein-AM fluorescence, 48 h, basal, profiling panel (AID 1162); settings: higher = more signal; further: test concentration not given here
[2] = compound effects on differentiated 3T3-L1 adipocyte viability – cell-based, 3T3-L1 adipocytes, calcein-AM fluorescence, 48 h, basal, profiling panel (AID 1163); settings: 3T3-L1 adipocytes viability, higher = more signal; further: test concentration not given here
[3] = compound effects on hepatocellular carcinoma cell viability – HepG2, calcein-AM fluorescence, 48 h, basal, profiling panel (AID 1164); settings: higher = more signal; further: test concentration not given here
[4] = compound effects on multiple myeloma cell viability – MM1S, calcein-AM fluorescence, 48 h, basal, profiling panel (AID 1165); settings: higher = more signal;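 further: viability of MM1S multiple myeloma cells under basal unstimulated conditions; test concentration not given here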
[5] = calcein-AM signal in unstimulated myeloma cells – cell-based, calcein-AM fluorescence, 48 h, PK04 Diversity Set, profiling panel (AID 1166); settings: RPMI8226 myeloma viability, higher = more signal;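 further: cells grown under basal conditions without added stimulus; test concentration not given here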
[6] = JC-1 mitochondrial signal, unstimulated HepG2 cells – cell-based, JC-1 fluorescence, 24 h, 100 nL compound, profiling panel (AID 1167); settings: HepG2 mitochondrial potential, higher = more signal; further: test concentration not given here
[7] = JC-1 mitochondrial signal, unstimulated adipocytes – cell-based, JC-1 fluorescence, 3T3-L1 adipocytes, 24 h, 100 nL compound, profiling panel (AID 1168); settings: JC-1 mitochondrial fluorescence, higher = more signal, called active from +8 up or from −8 down; further: test concentration not given here
[8] = JC-1 mitochondrial signal, unstimulated myeloma cells – cell-based, JC-1 fluorescence, RPMI8226, 24 h, 100 nL compound, profiling panel (AID 1169); settings: JC-1 mitochondrial potential fluorescence, higher = more signal; further: test concentration not given here
[9] = JC-1 mitochondrial signal, unstimulated MM1S myeloma – cell-based, JC-1 fluorescence, 24 h, 100 nL compound, profiling panel (AID 1170); settings: MM1S mitochondrial potential, higher = more signal; further: test concentration not given here
[10] = resazurin metabolic signal in A549 cells – cell-based, resazurin fluorescence, 24 h, PK04 Diversity Set, profiling panel (AID 1171); settings: A549 viability, higher = more signal, called active from +8 up or from −8 down; further: test concentration not given here
[11] = resazurin metabolic signal in HepG2 cells – cell-based, resazurin fluorescence, 24 h, PK04 Diversity Set, profiling panel (AID 1172); settings: HepG2 viability, higher = more signal; further: test concentration not given here
[12] = budding yeast growth changes without added modifier – OD600, strain BY4716, 24 h, basal condition, primary screen (AID 1173); settings: S. cerevisiae BY4716 growth, OD600, 24 h; higher = more signal, called active from +8 up or from −8 down
[13] = viability profiling in MM1S myeloma cells – cell-based, resazurin fluorescence, basal, 24 h, PK04 Diversity Set, profiling panel (AID 1174); settings: higher = more signal, called active from +8 up or from −8 down; further: test concentration not given here
[14] = target: Dihydroorotate dehydrogenase (quinone), mitochondrial (Plasmodium falciparum (isolate 3D7)) (UniProt Q08210); test: inhibition of P. falciparum DHODH – biochemical, C-terminal His tag, absorbance 600 nm, primary screen (AID 1175); settings: PfDHODH enzyme, DCIP absorbance 600 nm; higher = more signal, called active from +8 up or from −8 down;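 further: recombinant parasite enzyme with a five histidine tag at its C terminus; test concentration not given here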
Dihydroorotate dehydrogenase (quinone), mitochondrial (Plasmodium falciparum (isolate 3D7)), sequence (Q08210 whole entry, looked up): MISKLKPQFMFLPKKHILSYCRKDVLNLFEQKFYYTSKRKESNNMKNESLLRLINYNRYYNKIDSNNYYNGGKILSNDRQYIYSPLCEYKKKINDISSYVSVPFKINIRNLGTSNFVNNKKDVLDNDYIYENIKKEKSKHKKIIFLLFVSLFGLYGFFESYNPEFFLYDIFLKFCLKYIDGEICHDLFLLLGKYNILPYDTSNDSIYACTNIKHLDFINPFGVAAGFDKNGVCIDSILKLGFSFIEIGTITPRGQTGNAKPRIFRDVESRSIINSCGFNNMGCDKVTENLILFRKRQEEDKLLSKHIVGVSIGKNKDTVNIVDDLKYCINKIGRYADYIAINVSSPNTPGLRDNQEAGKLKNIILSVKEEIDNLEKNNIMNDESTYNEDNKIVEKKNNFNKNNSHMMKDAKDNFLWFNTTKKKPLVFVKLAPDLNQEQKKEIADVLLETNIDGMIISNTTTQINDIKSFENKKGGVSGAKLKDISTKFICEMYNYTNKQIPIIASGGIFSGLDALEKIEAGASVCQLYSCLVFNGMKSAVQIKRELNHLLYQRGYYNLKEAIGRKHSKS

[15] = inhibition of PAO1 biofilm formation – strain PAO1, LB-PBS medium, absorbance 600 nm, primary screen (AID 1176); further: test concentration not given here; settings: P. aeruginosa PAO1 growth/biofilm, A600, 12 h; higher = more signal
[16] = growth modulation of vineyard yeast isolate – strain RM11-1a, OD600, basal, 24 h, primary screen (AID 1177);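 further: cultures grown under basal conditions with no added stressor; test concentration not given here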; settings: S. cerevisiae RM11-1a growth, OD600, 24 h; higher = more signal, called active from +8 up or from −8 down
[17] = growth of efflux-deficient E. coli DRC39 – strain DRC39, OD650, 24 h, E. coli filamentation inducers, primary screen (AID 1178);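 further: growth measured as culture turbidity by optical density at 650 nm; test concentration not given here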; settings: E. coli DRC39 acrAB, higher = more signal, called active from +8 up or from −8 down
[18] = growth of efflux-deficient E. coli DRC39 – strain DRC39, OD650, 48 h, E. coli filamentation inducers, primary screen (AID 1179);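 further: screen aims at cell division blockers that make cells filament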; settings: E. coli DRC39 delta-acrAB growth, higher = more signal, called active from +8 up or from −8 down
[19] = viability profiling in RPMI8226 myeloma cells – cell-based, resazurin fluorescence, basal, 24 h, PK04 Diversity Set, profiling panel (AID 1180); settings: higher = more signal;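 further: RPMI8826 multiple myeloma cell line at 5000 cells per well; test concentration not given here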
[20] = target: E3 ubiquitin-protein ligase XIAP (Homo sapiens) (UniProt P98170); test: small molecules binding XIAP protein – biophysical, small-molecule microarray, fluorescence 635 nm, primary screen (AID 1181); settings: higher = more signal;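 further: score merges 667 nm emission and signal to noise over triplicate slides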
E3 ubiquitin-protein ligase XIAP (Homo sapiens), sequence (P98170 whole entry, looked up): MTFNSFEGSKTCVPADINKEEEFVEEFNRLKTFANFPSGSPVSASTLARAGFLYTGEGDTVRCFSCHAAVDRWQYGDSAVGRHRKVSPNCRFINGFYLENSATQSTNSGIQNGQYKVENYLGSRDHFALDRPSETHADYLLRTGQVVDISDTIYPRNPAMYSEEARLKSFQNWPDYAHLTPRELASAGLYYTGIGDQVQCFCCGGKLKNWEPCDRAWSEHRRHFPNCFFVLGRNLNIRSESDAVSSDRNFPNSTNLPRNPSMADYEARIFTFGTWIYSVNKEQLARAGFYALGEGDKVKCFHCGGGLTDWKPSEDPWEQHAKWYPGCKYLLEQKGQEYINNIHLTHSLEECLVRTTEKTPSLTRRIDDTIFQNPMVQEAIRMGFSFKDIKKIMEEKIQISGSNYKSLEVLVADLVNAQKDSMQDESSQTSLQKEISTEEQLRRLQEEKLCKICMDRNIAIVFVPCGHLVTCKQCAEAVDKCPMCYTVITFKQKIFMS

Structure (SMILES) | z-score [1] | z-score [2] | z-score [3] | z-score [4] | z-score [5] | z-score [6] | z-score [7] | z-score [8] | z-score [9] | z-score [10] | z-score [11] | z-score [12] | z-score [13] | composite z-score [14] | z-score [15] | z-score [16] | z-score [17] | z-score [18] | z-score [19] | composite z-score [20]
CCOC(=O)[C@H](CC(C)C)NC(=O)CCC1CC(OC(=O)NCc2ccc3c(c2)OCO3)CC2(CCCC(COC(=O)NCC3CCCCC3)O2)O1 (stereo not given in full) | 1.2 | -0.721 | -0.991 | -1.2 | 0.599 | 0.498 | 0.368 (inactive) | -0.247 | -0.972 | 1.26 (inactive) | 0.471 | 0.105 (inactive) | 1.4 (inactive) | -0.19 (inactive) | -0.0326 (inactive) | 0.494 (inactive) | 0.536 (inactive) | 0.0926 (inactive) | 1.32 | -0.0053
O=C(NN=C1C[C@@H](O)[C@@H](O)[C@@H]2[C@@H]3C(=O)N(C[C@@H]4CCCO4)C(=O)[C@@H]3CC[C@@H]12)OCc1ccccc1 | 0.468 | 0.211 | -0.293 | -0.745 | 0.215 | 0.795 | 0.131 (inactive) | 0.103 | -0.989 | -0.451 (inactive) | 0.0986 | -0.485 (inactive) | 0.169 (inactive) | -2.17 (inactive) | 0.328 (inactive) | -1.49 (inactive) | -0.0573 (inactive) | 0.118 (inactive) | -0.111 | 0.0623
CO[C@@H]1C=CCC(=O)N[C@@H](C)C(=O)OC[C@@H](OC)[C@H](C)CCCC(=O)OC[C@H]1C | 0.942 | -0.226 | -0.0306 | 0.188 | -0.0539 | -0.0819 | 0.225 (inactive) | 0.236 | -0.392 | 0.471 (inactive) | 0.287 | -0.445 (inactive) | 0.719 (inactive) | -1.38 (inactive) | -0.479 (inactive) | -0.935 (inactive) | 0.853 (inactive) | 0.174 (inactive) | 1.58 | -0.269
O=C1[C@H]2[C@H]3[C@H](O)[C@H](O)CC(=NOCc4ccccc4)[C@@H]3CC[C@H]2C(=O)N1C[C@@H]1CCCO1 | -0.0287 | -0.444 | -0.581 | 0.229 | -0.812 | -1.01 | 0.577 (inactive) | -0.944 | -0.28 | 0.232 (inactive) | 0.0577 | -0.321 (inactive) | 0.161 (inactive) | -0.0256 (inactive) | 0.611 (inactive) | -0.447 (inactive) | -0.242 (inactive) | 0.403 (inactive) | 0.278 | -0.211
COc1ccc(O[C@@H]2[C@H](O)CO[C@H]2C=Cc2ccccc2)cc1 | 0.576 | 0.759 | 0.898 | -0.418 | -0.483 | 0.364 | 0.0785 (inactive) | 0.868 | -0.121 | -1.44 (inactive) | -1.03 | -4.4 (inactive) | -0.0321 (inactive) | -1.24 (inactive) | 0.83 (inactive) | -1.85 (inactive) | 0.988 (inactive) | -0.741 (inactive) | -0.473 | -0.113
CO[C@H]1COC(=O)CC=C[C@H](C)[C@@H](OC)COC(=O)[C@@H](C)COC(=O)CC=C[C@@H]1C | -0.0895 | 1.19 | 0.389 | 0.242 | 0.21 | 0.429 | 0.673 (inactive) | -0.296 | 1.01 | 0.455 (inactive) | -0.0033 | -1.2 (inactive) | 0.277 (inactive) | 0.151 (inactive) | -0.92 (inactive) | -0.288 (inactive) | 0.224 (inactive) | -0.979 (inactive) | 0.721 | -0.142
CC(CCN1CCCCc2nc(C)c(C)cc21)=NO[C@@H](C)c1cn([C@H](CO)Cc2ccccc2)nn1 | 0.455 | -0.374 | 0.0163 | 0.313 | 0.307 | -1.33 | -0.151 (inactive) | 0.878 | -0.859 | -0.32 (inactive) | -0.841 | 0.102 (inactive) | -1.85 (inactive) | -1.55 (inactive) | -0.631 (inactive) | 0.736 (inactive) | 0.882 (inactive) | 1.46 (inactive) | -0.483 | -0.127
CCOC(=O)NN=C1C[C@@H](O)[C@@H](O)[C@@H]2[C@@H]3C(=O)N(c4cccc(Oc5ccccc5)c4)C(=O)[C@@H]3CC[C@@H]12 | -0.382 | 0.279 | -1.56 | -0.454 | -0.423 | -0.0933 | -0.451 (inactive) | -0.0715 | 0.524 | -0.0206 (inactive) | 0.358 | -0.22 (inactive) | -0.285 (inactive) | -0.108 (inactive) | 0.225 (inactive) | -0.114 (inactive) | -0.347 (inactive) | -1.28 (inactive) | 0.0541 | -0.122
O=C1CCCC=C1C(O)CCOC(c1ccccc1)(c1ccccc1)c1ccccc1 (stereo not given) | -0.893 | -0.268 | -0.26 | -3.43 | -3.62 | -2.77 | -0.115 (inactive) | -0.879 | -0.0919 | 0.418 (inactive) | 0.0714 | -0.529 (inactive) | 0.0795 (inactive) | 0.466 (inactive) | 0.368 (inactive) | 1.25 (inactive) | 0.0368 (inactive) | -0.356 (inactive) | -0.193 | 0.412

— PubChem BioAssay
